Compound activity: PubChem BioAssay, National Center for Advancing Translational Sciences (NCATS)
TRHR agonist: TRH receptor (human) agonism. P34981. activation, % at 2 µM. actives 0.18% (n = 360,000). TRHR cells, calcium flux fluo-8, FDSS agonist mode; further: 0% is about no effect
Target sequence (P34981 whole entry, looked up): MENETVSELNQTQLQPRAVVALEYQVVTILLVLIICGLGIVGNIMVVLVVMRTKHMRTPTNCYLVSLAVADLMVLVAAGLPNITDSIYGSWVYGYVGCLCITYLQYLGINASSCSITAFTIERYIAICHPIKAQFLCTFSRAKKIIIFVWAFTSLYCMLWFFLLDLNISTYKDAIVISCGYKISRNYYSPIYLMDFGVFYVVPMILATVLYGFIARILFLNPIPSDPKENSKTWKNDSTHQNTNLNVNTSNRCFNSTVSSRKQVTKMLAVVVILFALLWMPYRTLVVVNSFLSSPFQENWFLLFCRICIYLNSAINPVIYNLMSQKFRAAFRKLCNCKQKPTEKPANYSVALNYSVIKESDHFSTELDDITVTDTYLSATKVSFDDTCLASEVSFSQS
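Steps: seed TRHR cells overnight; add fluo-8 no-wash Ca dye, RT 30 min–1.5 h; record 10 s baseline; pin-transfer compounds; monitor fluorescence 1 cycle/s for the agonist window. Calcium increases flag candidate agonists.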
TRHR enhancer: allosteric enhancers of human TRH receptor; enhancement, % at 2 µM; actives 0.66% (n = 360,000); TRHR cells, fluo-8 calcium fluorescence, EC20 TRH enhancement; in the data active means enhancement above about 30%; further: 0% is about no effect
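TRHR-expressing cells loaded with fluo-8 calcium dye were read kinetically (ex 480/em 530) during compound addition, then stimulated with an EC20 of TRH (10 nM final). Enhancement of the Gq-mediated intracellular calcium response was scored.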
D1 antag: antagonists of human D1 dopamine receptor; P21728; HEK293 TREx D1 cells, calcium flux, dopamine EC80; hits give low values; activity change, negative = inhibition, % at 10 µM; actives 3.2% (n = 360,000); AID 504652; in the data active means activity change below about -30%; further: on the % scale 0 is the no-effect control and ±100 the full control effect
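Allosteric or orthosteric antagonism assessed as attenuation of the calcium response to EC80 dopamine, added 180 s after compound, in induced HEK293 Trex D1 cells loaded with no-wash calcium dye.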
D1 ag: activates the human D1 dopamine receptor; P21728; HEK293 T-REx D1 cells, calcium flux, agonist mode; activation, % at 2 µM; actives 1% (n = 360,000); AID 504660; further: 0% is about no effect
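Tetracycline-induced HEK293 TREx D1 cells, force-coupled to calcium signalling, were dye-loaded with a no-wash calcium kit. Compound was pin-added after a 10 s baseline. Fluorescence was read kinetically at 1 cycle/s for 180 s, with calcium rises flagged as agonism.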
D1 PAM: potentiators of human D1 dopamine receptor; P21728; HEK293 TREx D1 cells, calcium flux, dopamine EC20 potentiation; potentiation, % at 10 µM; actives 0.036% (n = 360,000); in the data active means potentiation above about 30%; further: 0% is about no effect
Numbers without * were called inactive. An excerpt weighted towards active compounds, which were near 4.6% of everything screened. Unless noted, no stated cut-off is given here; in the data, active means activation above about 30%; inactive means the rest.

SMILES	TRHR agonist	TRHR enhancer	D1 antag	D1 ag	D1 PAM
Cc1ccc(CNS(=O)(=O)c2cc(Br)cc3c2N(C(=O)C2CC2)CC3)cc1	-0.1	0.7	-5.0	2.2	-1.1
CCCOc1ccc(CN(C(=O)c2nc(SC(C)C)ncc2Cl)C2CCS(=O)(=O)C2)cc1 (stereo not given)	0.7	-3.1	-0.4	1.6	2.9
Oc1ccc(C[C@H]2CNCCN2CCCCC2CCCCC2)cc1	0.9	5.7	9.8	33.3*	-2.3
COc1cc(OC)c(OC)cc1CN1CCc2nc(Nc3ccc4c(c3)OCCO4)ncc2C1	0.0	7.9	0.9	-1.9	-0.3
COc1ccccc1Nc1c2c(nc3ccc(NC(=O)c4cccc(F)c4)cc13)CCCC2	-2.0	-2.5	14.7	1.6	5.2
CCC1CCCCN1C(=O)CSc1nnc(-c2ccc(OC)c(OC)c2)o1 (stereo not given)	-0.6	25.3	2.7	1.0	3.6
CCOC(=O)/C(=C\C=C1/Sc2ccccc2N1CC)C(C)=O	71.2*	13.4	-29.2	289.6*	-1.4
CCOC(=O)C(=CNc1cccc(N)n1)C(=O)OCC	-0.4	0.7	-23.0	1.3	-5.8
Cc1ccc(-c2nnc(Nc3cccc(O)c3)c3ccccc23)cc1S(=O)(=O)N1CCCCC1	-0.7	9.0	1.7	-0.8	-0.5
CCCS(=O)(=O)N1CC(=O)N(c2ccc(Cl)cc2C)C(C)(C(=O)NC2CCCC2)C1 (stereo not given)	-0.6	26.5	-1.9	-0.7	1.2
CCOC(=O)C1CCN(C(=O)Cn2ncc3c([nH]c4ccc(C)cc43)c2=O)CC1	0.5	-7.9	6.4	1.5	-2.8
CCN(CCCNc1ncnc2nc[nH]c12)c1cccc(C)c1	-0.4	-3.3	-36.1*	8.1	-9.5
Cc1cc(SCC(=O)OCC(=O)NC(C)c2ccccc2)c(C)cc1Br (stereo not given)	0.4	13.8	-41.3*	8.2	-1.4
CC(=O)Nc1ccc(S(=O)(=O)NC2=NCN(CCO)CN2)cc1	1.7	2.2	3.6	-0.4	2.5
CCN(C(=O)c1cc2c(=O)oc3ccc(C)cc3c2s1)c1ccccc1F	0.3	3.2	-7.3	3.4	4.2
Cc1ccccc1Oc1ccccc1N	-0.5	2.1	-31.5*	-0.4	-4.5
COc1ccc(CCNC(=O)CCc2c(C)nc3cc(-c4cccc(F)c4)nn3c2C)cc1OC	-0.1	5.6	-33.7*	1.7	-0.3
CC(C)Oc1ccc(C(=O)Nc2ccc(S(=O)(=O)N3CCN(C)CC3)cc2)cc1	1.6	0.0	-53.0*	4.3	-20.6
CCN(CC)CCNS(=O)(=O)c1ccc(C(=O)NN)cc1	-1.7	-7.5	-34.9*	2.9	-5.5
Cc1ccc(Cl)cc1Nc1nn2c(=O)c3ccc(C(=O)NC(C)c4ccccc4)cc3nc2s1 (stereo not given)	-1.4	16.8	-54.3*	0.0	2.4
Cc1nc2c(-c3ccc(F)cc3)c(C)nn2c(C)c1CCC(=O)NCc1ccc(F)cc1	0.1	5.1	-26.3	0.4	-5.7
Cc1nn2c(=O)c3c4c(sc3nc2n1-c1ccccc1)COC(C)(C)C4	-1.0	39.5*	1.9	2.6	5.2
CCn1cc(C(=O)N2CCN(c3ccc(OC)cc3)CC2)c(=O)c2cc(S(=O)(=O)N(C)C3CCCCC3)ccc21	-1.1	0.9	11.7	3.8	-0.3
CC(=O)c1ccc(NC(=O)Nc2ccc(Br)cc2C)cc1	0.5	3.0	-35.2*	20.6	-11.2
CNC(=S)N(CCc1c(C)[nH]c2ccccc12)Cc1ccco1	0.2	14.9	-38.3*	4.3	-9.9
SMILES	TRHR agonist	TRHR enhancer	D1 antag	D1 ag	D1 PAM
Cc1ccc(C)c(NC(=S)N2CCCC2)c1	0.1	10.0	-65.4*	0.1	-0.6
O=C(CCCN1CCC(O)(c2ccc(Br)cc2)CC1)c1ccc(F)cc1	2.9	17.2	-87.4*	70.4*	-1.9
CC(NC(=O)COC(=O)c1ccc(N(C)C)cc1)c1ccccc1 (stereo not given)	-0.2	1.8	-70.0*	-0.3	-7.6
CCOc1ccc(N2C(=O)/C(=C/c3cccs3)N(C)C2=S)cc1	0.6	-7.4	-36.8*	6.7	-8.0
COc1ccc(CN2CCCC(C(=O)Nc3cccc(-n4cccn4)c3)C2)cc1 (stereo not given)	-0.1	2.6	-52.7*	13.0	-4.3
Cc1ncc(CN2CCC(C(=O)Nc3ccc(-n4cccn4)cc3)CC2)s1	0.2	30.3*	2.3	4.1	13.3
COc1ccc(C2=CC(c3ccc(F)cc3)n3ncc(C(=O)Nc4ccc(C)cc4)c3N2)cc1 (stereo not given)	-1.2	-4.6	-1.6	7.8	-3.2
O=c1[nH]c(SCc2ccc(Cl)cc2)nc2c1CCC2	-0.2	-5.9	4.0	0.9	1.8
Cc1ccc(C)c(N2CCN(c3cc(C)nc4c(-c5ccc(Cl)cc5)c(C)nn34)CC2)c1	0.4	-2.7	3.0	3.8	2.0
CC(c1ccccc1)N1C(=O)c2ccccc2C1(O)Cc1ccccc1 (stereo not given)	-0.9	-2.3	-74.3*	2.2	-1.4
O=C(CSc1nc(-c2cccs2)nc2cc(=O)[nH]n12)Nc1cccc(C(F)(F)F)c1	-0.7	-2.2	-37.8*	5.7	-2.0
CC(C)CCNC(=S)Nc1ccc(Br)cc1	0.8	-2.1	-33.2*	13.2	-12.8
O=C(NC(=S)Nc1ccc(F)c([N+](=O)[O-])c1)c1ccccc1F	-1.5	-0.2	-0.7	-3.2	5.8
O=S(=O)(Nc1cccc(S(=O)(=O)N2CCOCC2)c1)c1ccc(Cl)s1	0.8	6.2	2.9	1.5	-5.2
NNC(=O)CNC(c1ccccc1)c1cc(Br)ccc1NC(=O)c1ccc(Br)cc1 (stereo not given)	-1.0	2.7	2.9	17.1	-8.4
CC1=C(c2ccc(Cl)cc2)S(=O)(=O)N=C1N1CCN(c2cccc(C)c2)C(C)C1 (stereo not given)	-0.5	1.9	-1.1	4.9	-0.5
Cc1cc(Br)ccc1NCc1ccccn1	0.2	5.7	-56.4*	0.3	5.7
CCOC(=O)c1cnc2ccc(C)cc2c1Nc1ccc(N(CC)CC)cc1	0.0	-9.7	3.6	1.8	-0.1
CCOC(=O)Cc1cc(-c2ccc(F)cc2)nc2ccc3ccccc3c12	0.6	1.2	-56.6*	8.5	-10.6
CCN(C(=O)Cn1nnc2sc(-c3ccccc3)cc2c1=O)c1cccc(C)c1	0.5	-3.8	8.3	2.9	-0.3
CCOc1ccccc1NC(=O)Cn1c(=O)n(CCC(=O)NCc2ccc3c(c2)OCO3)c(=O)c2ccccc21	-1.7	9.7	-26.1	11.8	1.1
O=C(Cn1cc(C(F)(F)F)ccc1=O)N1CCN(S(=O)(=O)c2ccccc2)CC1	-0.8	39.6*	-4.0	0.5	-0.3
Cc1cc(=O)n2nc(N3CCC(C(=O)Nc4ccc(Br)cc4F)CC3)sc2n1	-1.0	-1.2	4.0	1.4	-3.1
Cc1cc(C)n2nc(CNC(=O)c3cccc(N(C)C)c3)nc2n1	0.5	-4.5	7.7	-1.3	-2.0
CN(C)C(CNC(=O)c1ccc(NS(=O)(=O)c2ccc(F)cc2)cc1)c1ccco1 (stereo not given)	0.0	3.2	-6.8	2.2	2.5
CC(=O)Nc1cc(C(=O)NCc2ccc(F)cc2)ccc1S(=O)(=O)c1ccc(C)cc1	-1.0	1.3	-67.2*	-4.1	0.7
